For some of these results: Results with a measured potency or affinity are listed apart.

Holding throughout (design): scale not given: direction of the effect not stated beside the values
Test [1] has as its target Protein translocase subunit SecA (Escherichia coli (strain K12)) (UniProt P10408). In words: Assay to Identify E. coli SecA ATPase Inhibitors. It counts as functional. The note with it: 30 µM.
Test [2] concerns the target T1, Ubiquitin-activating enzyme e1, putative (Leishmania donovani (strain BPK282A1)) (UniProt E9BSI1).
T1 sequence (whole entry): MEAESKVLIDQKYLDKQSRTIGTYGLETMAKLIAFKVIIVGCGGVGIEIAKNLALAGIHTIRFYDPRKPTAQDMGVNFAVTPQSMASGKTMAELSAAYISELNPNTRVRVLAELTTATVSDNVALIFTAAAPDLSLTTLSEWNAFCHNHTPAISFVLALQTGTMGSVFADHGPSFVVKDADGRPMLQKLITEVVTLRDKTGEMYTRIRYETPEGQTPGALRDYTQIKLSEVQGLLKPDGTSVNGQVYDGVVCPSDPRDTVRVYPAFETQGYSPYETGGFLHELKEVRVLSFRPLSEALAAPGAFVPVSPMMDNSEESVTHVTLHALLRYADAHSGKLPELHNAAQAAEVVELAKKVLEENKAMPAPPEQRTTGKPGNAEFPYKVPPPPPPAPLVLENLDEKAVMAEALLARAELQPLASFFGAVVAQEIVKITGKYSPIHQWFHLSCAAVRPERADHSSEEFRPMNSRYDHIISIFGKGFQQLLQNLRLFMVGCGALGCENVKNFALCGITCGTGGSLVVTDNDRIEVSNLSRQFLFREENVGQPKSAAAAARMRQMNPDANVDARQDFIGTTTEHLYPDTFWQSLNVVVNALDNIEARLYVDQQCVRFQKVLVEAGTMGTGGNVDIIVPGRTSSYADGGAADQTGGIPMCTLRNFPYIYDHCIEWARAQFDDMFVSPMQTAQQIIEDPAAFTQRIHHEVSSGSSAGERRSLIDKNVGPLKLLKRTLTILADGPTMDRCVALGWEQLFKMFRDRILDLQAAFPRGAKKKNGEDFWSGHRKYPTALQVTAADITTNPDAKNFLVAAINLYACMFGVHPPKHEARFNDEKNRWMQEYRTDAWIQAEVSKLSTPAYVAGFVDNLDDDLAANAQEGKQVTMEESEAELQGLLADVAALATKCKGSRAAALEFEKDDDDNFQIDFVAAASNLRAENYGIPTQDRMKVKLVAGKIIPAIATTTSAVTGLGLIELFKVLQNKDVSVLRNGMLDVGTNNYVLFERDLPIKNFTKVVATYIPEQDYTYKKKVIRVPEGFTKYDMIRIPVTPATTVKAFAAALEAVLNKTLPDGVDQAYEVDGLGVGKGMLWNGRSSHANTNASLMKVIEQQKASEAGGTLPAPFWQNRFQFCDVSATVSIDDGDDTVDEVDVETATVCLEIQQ
The test can be described thus: Leishmania donovani Ubiquitin Activating Enzyme (LdE1). Type of test: functional. The note with it: 30 µM.

In test [3] the target is AMP-activated protein kinase, AMPK (Homo sapiens) (UniProt P54646+O43741+P54619+Q9UGJ0+Q9Y478+Q13131+Q9UGI9). In words: AMP-dependent Kinase enzyme assay. An in vitro enzyme assay that detects ADP turnover that is directly proportional to AMPK activity. This uses naive AMPK that is activated during the assay with MK-8722. Type of test: functional. The note with it: 30 µM.

Test [4] concerns the target Sialic acid-binding Ig-like lectin 9 (Homo sapiens) (UniProt Q9Y336). In words: Hs-Siglec9 ALPHAscreen SOP 20170721. The note with it: 10 µM.
A further test has as its system Trypanosoma cruzi. In words: Trypanosoma cruzi phosphomannomutase and mannose-1-phosphate guanylyltransferase assay. Type of test: functional. The note with it: 10 µM.
Test [5] addresses T2, Arginase-2, mitochondrial (Homo sapiens) (UniProt P78540).
T2 sequence (whole entry): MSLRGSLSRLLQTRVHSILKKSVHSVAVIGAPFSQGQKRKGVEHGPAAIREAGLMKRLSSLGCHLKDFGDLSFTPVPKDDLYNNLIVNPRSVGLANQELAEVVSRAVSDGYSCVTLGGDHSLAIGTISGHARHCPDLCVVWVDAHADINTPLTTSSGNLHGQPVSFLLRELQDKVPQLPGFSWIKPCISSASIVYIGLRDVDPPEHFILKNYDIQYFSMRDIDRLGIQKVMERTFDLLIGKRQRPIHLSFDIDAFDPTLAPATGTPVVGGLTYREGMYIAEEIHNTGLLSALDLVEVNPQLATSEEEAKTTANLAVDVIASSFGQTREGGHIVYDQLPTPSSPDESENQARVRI
In words: in vitro enzyme assay to detect the production of urea directly proportional to the activity of Arginase II. Also: in the data most compounds retested in dose-response had high values. Type of test: functional. The note with it: 33.3 µM.

The target of test [6] is T3, Proteasome subunit beta (Trypanosoma cruzi) (UniProt O96673).
T3 sequence (whole entry): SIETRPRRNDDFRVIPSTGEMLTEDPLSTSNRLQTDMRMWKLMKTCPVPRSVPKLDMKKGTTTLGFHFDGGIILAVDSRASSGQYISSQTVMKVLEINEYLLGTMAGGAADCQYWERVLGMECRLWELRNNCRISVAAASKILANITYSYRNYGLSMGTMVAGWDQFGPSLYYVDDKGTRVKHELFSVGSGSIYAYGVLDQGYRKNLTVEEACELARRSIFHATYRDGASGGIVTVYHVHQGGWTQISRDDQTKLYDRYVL
In words: Trypanosoma cruzi proteasome chymotrypsin-like activity (TcProtChymo) assay. Also: in the data most compounds retested in dose-response had high values. Type of test: functional. The note with it: 9.37 µM.

The next test is filed under the species Homo sapiens. In words: To identify inhibition of the IFN signalling (Jak-Stat) pathway via expression of an eGFP reporter gene under the control of an IFN-stimulated response element (ISRE) containing MxA promoter. Type of test: functional. The note with it: 30 µM.
For test [7], the target named is T4, Tyrosyl-tRNA synthetase, putative (Trypanosoma cruzi (strain CL Brener)) (UniProt Q4DSP6).
T4 sequence (whole entry): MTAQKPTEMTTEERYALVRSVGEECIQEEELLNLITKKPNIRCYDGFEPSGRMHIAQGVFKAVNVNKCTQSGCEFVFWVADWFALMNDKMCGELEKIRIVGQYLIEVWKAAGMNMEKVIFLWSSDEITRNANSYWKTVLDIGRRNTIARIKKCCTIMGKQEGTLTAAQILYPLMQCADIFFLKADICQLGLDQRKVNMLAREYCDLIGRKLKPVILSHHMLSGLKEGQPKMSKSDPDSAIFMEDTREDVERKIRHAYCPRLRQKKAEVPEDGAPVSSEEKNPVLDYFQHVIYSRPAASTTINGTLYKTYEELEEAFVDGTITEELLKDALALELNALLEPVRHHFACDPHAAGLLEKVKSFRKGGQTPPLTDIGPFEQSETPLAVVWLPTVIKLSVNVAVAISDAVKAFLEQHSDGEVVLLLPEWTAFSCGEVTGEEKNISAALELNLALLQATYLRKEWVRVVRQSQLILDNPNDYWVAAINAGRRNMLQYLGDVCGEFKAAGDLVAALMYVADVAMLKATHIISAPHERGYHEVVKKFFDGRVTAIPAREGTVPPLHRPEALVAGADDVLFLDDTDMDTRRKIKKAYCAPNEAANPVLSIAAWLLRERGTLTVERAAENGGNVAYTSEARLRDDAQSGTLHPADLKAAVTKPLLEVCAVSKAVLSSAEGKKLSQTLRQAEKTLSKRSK
The test can be described thus: Trypanosoma cruzi tyrosyl tRNA synthetase (TcYRS) _High Tyrosine SOP. Also: in the data most compounds retested in dose-response had high values. It counts as functional. The note with it: 30 µM.

For test [8], the target named is T4, Tyrosyl-tRNA synthetase, putative (Trypanosoma cruzi (strain CL Brener)). In words: Trypanosoma cruzi tyrosyl tRNA synthetase (TcYRS) SOP. Type of test: functional. The note with it: 30 µM.
Test [9] addresses Chromo domain-containing protein 1 (Saccharomyces cerevisiae (strain ATCC 204508 / S288c) (Baker's yeast)) (UniProt P32657). In words: ScCHD-1 Enzyme Inhibition Assay. Also: in the data most compounds retested in dose-response had high values. Type of test: functional. The note with it: 30 µM.

Chain of Chromo domain-containing protein 1 (Saccharomyces cerevisiae (strain ATCC 204508 / S288c) (Baker's yeast)) (P32657 whole entry, the tested form may be a part): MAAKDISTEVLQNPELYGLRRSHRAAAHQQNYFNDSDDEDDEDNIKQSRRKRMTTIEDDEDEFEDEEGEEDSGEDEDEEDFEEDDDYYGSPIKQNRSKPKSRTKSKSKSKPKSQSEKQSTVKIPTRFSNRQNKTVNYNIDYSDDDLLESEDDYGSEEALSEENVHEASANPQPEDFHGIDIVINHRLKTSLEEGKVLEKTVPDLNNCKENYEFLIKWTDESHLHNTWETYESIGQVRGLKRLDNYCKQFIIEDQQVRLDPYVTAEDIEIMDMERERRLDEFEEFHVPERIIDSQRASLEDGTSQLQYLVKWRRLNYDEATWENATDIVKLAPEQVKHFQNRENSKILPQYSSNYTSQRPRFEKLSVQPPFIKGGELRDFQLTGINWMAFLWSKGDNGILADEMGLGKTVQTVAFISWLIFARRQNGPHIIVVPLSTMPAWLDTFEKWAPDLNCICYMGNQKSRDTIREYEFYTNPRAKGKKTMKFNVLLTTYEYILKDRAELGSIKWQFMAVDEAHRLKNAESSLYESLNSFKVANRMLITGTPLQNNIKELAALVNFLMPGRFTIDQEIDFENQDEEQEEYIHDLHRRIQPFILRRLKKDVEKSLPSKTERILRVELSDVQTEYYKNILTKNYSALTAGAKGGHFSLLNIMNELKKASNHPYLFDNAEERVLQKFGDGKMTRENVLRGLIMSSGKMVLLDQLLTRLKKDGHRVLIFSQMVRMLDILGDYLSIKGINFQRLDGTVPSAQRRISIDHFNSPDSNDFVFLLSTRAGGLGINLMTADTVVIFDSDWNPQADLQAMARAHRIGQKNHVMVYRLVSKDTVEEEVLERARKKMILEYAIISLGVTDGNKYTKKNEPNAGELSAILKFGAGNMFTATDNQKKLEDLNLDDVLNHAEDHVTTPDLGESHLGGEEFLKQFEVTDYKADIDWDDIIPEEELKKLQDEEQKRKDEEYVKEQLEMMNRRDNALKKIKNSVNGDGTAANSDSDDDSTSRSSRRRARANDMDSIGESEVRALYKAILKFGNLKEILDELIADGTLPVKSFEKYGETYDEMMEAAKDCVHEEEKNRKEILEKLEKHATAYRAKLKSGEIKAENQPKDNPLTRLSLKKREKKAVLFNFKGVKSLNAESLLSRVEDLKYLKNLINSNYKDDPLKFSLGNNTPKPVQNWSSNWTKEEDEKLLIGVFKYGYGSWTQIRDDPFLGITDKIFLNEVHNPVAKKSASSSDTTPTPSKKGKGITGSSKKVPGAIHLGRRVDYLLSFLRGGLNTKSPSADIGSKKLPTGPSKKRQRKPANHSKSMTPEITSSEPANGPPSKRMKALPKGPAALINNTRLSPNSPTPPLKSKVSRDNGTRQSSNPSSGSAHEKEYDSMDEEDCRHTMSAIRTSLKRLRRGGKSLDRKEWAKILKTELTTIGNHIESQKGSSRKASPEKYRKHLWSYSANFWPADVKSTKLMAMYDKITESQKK
Chain of Sialic acid-binding Ig-like lectin 9 (Homo sapiens) (Q9Y336 whole entry): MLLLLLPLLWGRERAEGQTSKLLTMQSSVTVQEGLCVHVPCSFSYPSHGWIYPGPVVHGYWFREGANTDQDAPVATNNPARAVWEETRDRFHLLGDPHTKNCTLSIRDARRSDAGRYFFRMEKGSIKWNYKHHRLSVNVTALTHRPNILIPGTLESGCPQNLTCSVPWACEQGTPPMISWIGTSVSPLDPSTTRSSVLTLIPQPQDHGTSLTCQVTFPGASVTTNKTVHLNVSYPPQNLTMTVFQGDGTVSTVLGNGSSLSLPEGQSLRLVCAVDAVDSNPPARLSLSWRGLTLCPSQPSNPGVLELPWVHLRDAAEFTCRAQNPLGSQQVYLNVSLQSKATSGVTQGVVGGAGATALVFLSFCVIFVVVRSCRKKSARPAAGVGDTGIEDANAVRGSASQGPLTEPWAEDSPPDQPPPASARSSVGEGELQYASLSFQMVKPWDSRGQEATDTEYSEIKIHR
Chain of Protein translocase subunit SecA (Escherichia coli (strain K12)) (P10408 whole entry): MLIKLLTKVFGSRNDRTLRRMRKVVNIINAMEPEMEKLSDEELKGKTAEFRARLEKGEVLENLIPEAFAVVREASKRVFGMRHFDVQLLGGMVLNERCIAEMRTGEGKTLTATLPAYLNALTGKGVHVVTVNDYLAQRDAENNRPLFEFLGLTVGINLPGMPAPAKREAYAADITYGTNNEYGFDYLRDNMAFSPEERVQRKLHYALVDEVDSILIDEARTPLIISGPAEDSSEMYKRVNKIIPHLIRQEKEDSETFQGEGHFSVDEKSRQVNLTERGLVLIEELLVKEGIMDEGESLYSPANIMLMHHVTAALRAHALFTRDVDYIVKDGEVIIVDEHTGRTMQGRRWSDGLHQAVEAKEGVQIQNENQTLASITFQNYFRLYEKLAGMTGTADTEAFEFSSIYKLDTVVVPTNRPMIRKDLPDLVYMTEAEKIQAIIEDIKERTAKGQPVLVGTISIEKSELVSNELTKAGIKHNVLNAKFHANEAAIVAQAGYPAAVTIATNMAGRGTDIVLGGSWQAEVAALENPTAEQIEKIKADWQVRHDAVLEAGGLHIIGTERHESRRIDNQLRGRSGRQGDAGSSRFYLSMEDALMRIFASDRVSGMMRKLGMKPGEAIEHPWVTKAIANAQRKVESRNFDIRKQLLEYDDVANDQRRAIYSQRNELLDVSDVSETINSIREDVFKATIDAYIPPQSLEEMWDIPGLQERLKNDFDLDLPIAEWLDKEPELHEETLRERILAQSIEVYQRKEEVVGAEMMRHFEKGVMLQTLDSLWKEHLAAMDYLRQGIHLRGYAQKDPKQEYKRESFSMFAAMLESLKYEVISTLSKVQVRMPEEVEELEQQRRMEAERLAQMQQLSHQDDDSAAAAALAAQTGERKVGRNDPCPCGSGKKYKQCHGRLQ

In the case of `Cc1ccc(CC(=O)N(C)CC2(O)CCN(c3ccccn3)C2)s1` (stereo unspecified), the Percent Effect is -3.85% in test [1]; -1.35% in test [2]; 12.4% in test [3]; -1.42% in [4]; 0.198% in the test with Trypanosoma cruzi; -2.09% in test [5]. Besides, the Percent Effect is 0% in [6]; 1.85% in the test listed under Homo sapiens; 4.3% in test [7]; 6.49% in [8]; -1.65% in test [9].
In the case of `COCC(C)(O)CNC(=O)COc1ccccc1OC` (stereo unspecified), the Percent Effect in test [1] was -1.78%; in test [2], 2.74%; in [3], 6.7%; in test [4], -4.63%; in the test on Trypanosoma cruzi, -4.31%; in [5] it was 2.27%. In addition, the Percent Effect in [6] was 8.52%; in the test listed under Homo sapiens it was 1.8%; in [7] it was 5.38%; in test [8], 7.5%; in test [9] it was -3.71%.
As for `Cc1cc(S(=O)(=O)N2CCCc3ccc(F)cc32)sc1C(=O)O`, the Percent Effect in test [1] is -6.14%; in test [2] it was 0%; in test [3] it was 3.45%; in [4] it was 0.802%; in the test with Trypanosoma cruzi it was -1.85%; in [5], 4.69%. Also, the Percent Effect in test [6] is 1.74%; in the test filed under Homo sapiens, 12.6%; in test [7], -23.5%; in [8] it was -33.3%; in test [9], -2.04%.
For the molecule `CCc1nc(CNC(=O)Nc2ccc(C(=O)NC)cc2C)cs1`, the Percent Effect in [1] was -5.84%; in test [2], 16%; in [3] it was -2.78%; in test [4] it was 18.6%; in the test with Trypanosoma cruzi, 8.28%; in test [5], 6.25%. For the same molecule, the Percent Effect was 4.88% in [6]; 11.9% in the test listed under Homo sapiens; 4.92% in test [7]; 11.1% in [8]; -7.82% in [9].
Turning to `CS(=O)(=O)CCSc1cccc(C#N)c1`, the Percent Effect in test [1] was -3.18%; in test [2] it was -4.17%; in test [3], -4.21%; in [4] it was -5.6%; in the test on Trypanosoma cruzi it was -0.291%; in test [5], -0.442%. In addition, the Percent Effect in test [6] is 7.72%; in the test filed under Homo sapiens, 7.41%; in [7] it was -1.05%; in test [8], 0%; in test [9] it was -0.524%.
Consider `Cc1ncnc2c1CCN(Cc1cccs1)CC2`, for which the Percent Effect in test [1] was -2.76%; in test [2], 8%; in test [3], 10%; in test [4] it was -1.57%; in the test on Trypanosoma cruzi, -6.18%; in test [5], -55.7%. Also, the Percent Effect is -1.2% in [6]; 10.4% in the test listed under Homo sapiens; 8.33% in test [7]; 7.5% in test [8]; -6.96% in [9].
As to `Cc1nn(C)c(N(C)C)c1CNCc1cccc(CN(C)C(C)C)c1`, the Percent Effect in test [1] was -3.75%; in [2], 13.5%; in test [3] it was -10.9%; in test [4] it was 25.4%; with Trypanosoma cruzi, 3.03%; in test [5] it was 10.7%. For the same molecule, the Percent Effect was 9.87% in test [6]; -7.67% in the test filed under Homo sapiens; 5.38% in test [7]; 21% in test [8]; -8.38% in test [9].
`COCCNc1nc(C2CCCC2)nc2c1CCNCC2`: the Percent Effect in [1] was -0.492%; in test [2], -2.7%; in test [3], -0.634%; in test [4] it was -1.74%; in the test with Trypanosoma cruzi, 4.83%; in test [5], 1.91%. The Percent Effect in [6] is -38.6%; in the test filed under Homo sapiens it was -3.26%; in [7] it was 10.1%; in [8], 19.5%; in [9] it was -2.52%.
As to `CC(C)Cc1cc(C(=O)NCCc2ccc(S(C)(=O)=O)cc2)[nH]n1`, the Percent Effect is -3.28% in [1]; 2.63% in test [2]; 9.53% in test [3]; 3.29% in [4]; 3.8% in the test with Trypanosoma cruzi; 0% in test [5]. Moreover, the Percent Effect in test [6] is 12.9%; in the test listed under Homo sapiens, 24%; in [7], 0%; in test [8] it was 10.4%; in test [9], -3.35%.
In the case of `Cn1c(CN2CCOCC2)nnc1C1CCN(C(=O)C2CCCC2)CC1`, the Percent Effect in test [1] was 0.739%; in [2], 13.5%; in [3] it was 1.53%; in [4] it was 14.3%; in the test on Trypanosoma cruzi it was 3.09%; in test [5], 0.476%. Besides, the Percent Effect in test [6] is 20.9%; in the test filed under Homo sapiens, 2.19%; in test [7] it was 5.82%; in test [8] it was 19.5%; in test [9] it was -4.58%.
For `CCN1CCN(C(=O)C(C)N2CCN(Cc3nccn3C)CC2)CC1` (stereo unspecified), the Percent Effect in test [1] is -3.29%; in test [2], 2.7%; in test [3], -1.16%; in test [4] it was 6.16%; in the test with Trypanosoma cruzi it was 6.59%; in test [5], -4.99%. Also, the Percent Effect was 1.08% in [6]; -7.4% in the test listed under Homo sapiens; 0.99% in [7]; 3.66% in [8]; 2.46% in test [9].

The values are drawn from ChEMBL document CHEMBL3988442, “University of Dundee, Small-Polar-MMV Screening Library” (2021).
